The values that follow come from PubChem BioAssay AID686978 (National Center for Advancing Translational Sciences (NCATS), 2013).

Out of some 420,000 compounds screened, about 64,000 (15%) were called active. Inconclusive results (about 27%) are left out. Calls come from the whole dose curve; as a rule, active = well fitted inhibition curve with a large enough effect; inconclusive = small, poorly fitted or top-dose-only effect; inactive = flat fitted curve, though single readings scatter. Not all results are given here.
% is set by controls: 0 for no effect and ±100 for the full control effect; potency is the fitted concentration of half-maximal effect.

The assay in a line: qHTS for Inhibitors of human tyrosyl-DNA phosphodiesterase 1 (TDP1): qHTS in cells in absence of CPT. Note: nearly all actives have a fitted effect of over 55% in size. The settings on record: DT40 Tdp1-/- hTDP1 cells, no CPT, ATP luminescence, 48 h; activity change, negative = growth inhibition: at 46.2 µM (top of the series). A digest of the protocol:
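Growth kinetics read by CellTiter-Glo luminescence after ≥48 hr at 37 °C. Cells: DT40 Tdp1-/- stably carrying human TDP1, 400 per well, compound exposure in the absence of CPT (DMSO vehicle).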
Turning to `CN1CCN(C(=O)c2ccccc2NC(=O)COc2ccccc2Cl)CC1`, the “activity change, negative = growth inhibition” value was -5.01% (inactive).
Still for that read-out and setting: the result for `Cc1cccc(NC(=O)c2cccc(C(F)(F)F)c2)c1` reads -24% (inactive); that for `CCOc1ccc(CCNC(=O)COC(=O)c2ccc(C)c(S(=O)(=O)N3CCOCC3)c2)cc1OCC`, -3.81% (inactive); that for `CN1CCN(C(=O)c2ccc(NC(=O)c3ccc(Br)o3)cc2)CC1`, -22.7% (inactive).
Consider `COCc1cc(C)nc(SCC(=O)Nc2cccc(C)c2)c1C#N`, for which the “activity change, negative = growth inhibition” value is -5.04% (inactive).
For the molecule `CC(=O)Nc1c(-c2ccc(C)cc2)nc2ccc(Cl)cn12`, the “activity change, negative = growth inhibition” value is 17.1% (inactive).
Regarding `O=C(CN1CCOC1=O)N1CCCC(Nc2ccc(F)c(F)c2)C1` (stereo not drawn), the “activity change, negative = growth inhibition” value was -0.497% (inactive).
Take `CC(C)(C)OC(=O)CNC(=O)c1[nH]cnc1C(=O)N[C@@H](CCCCN)C(=O)OC(C)(C)C`: the “activity change, negative = growth inhibition” value is -11.3% (inactive).
For the molecule `CCC1(CC)C(=O)C2=C3C1[C@H](C(=O)OC)C=C(C(=O)OC)C[C@H]3[C@H]1C(=O)N(Cc3ccccc3)C(=O)[C@H]1[C@H]2C` (stereo partly drawn), the Potency was 16.4 µM (active).
As to `CNC(=O)c1sc(Nc2ccc(OCc3ccccc3)cc2)nc1C`, the Potency was 13 µM (active).
Turning to `CCCCN1C(=O)CCC(C(=O)O)C1c1ccc(OC)cc1` (stereo not drawn), the “activity change, negative = growth inhibition” value is -28.3% (inactive).
Turning to `CC1CCCN(C(=O)Cn2c(=O)oc3cc(S(=O)(=O)N4CCCCC4C)ccc32)C1` (stereo not drawn), the “activity change, negative = growth inhibition” value is -1.35% (inactive).
In the case of `CCCCC(O)(CCCC)C(=O)NN(C(=O)CCl)c1ccccc1`, the Potency was 20.6 µM (active).
Consider `CC(C)NS(=O)(=O)c1ccc(CCC(=O)N2CCOCC2)cc1`, for which the “activity change, negative = growth inhibition” value was 4.33% (inactive).
Turning to `CC(=O)N1N=C(c2ccncc2)OC1(Cc1ccccc1)Cc1ccccc1`, the Potency was 8.2 µM (active).
For `COc1ccccc1/C=N/Nc1nc(C)c(C(C)=O)s1`, the “activity change, negative = growth inhibition” value was -11.1% (inactive).
As for `COc1ccc(/C=C(\C#N)C(=O)ONC2=NCCCCC2)cc1`, the Potency is 20.6 µM (active).
For `O=C(c1ccc(CSc2ccccc2)cc1)N1CCCCCC1`, the “activity change, negative = growth inhibition” value is -26.1% (inactive).
Turning to `CSCC[C@H](NC(=O)N1CCn2c1nc1ccccc12)C(=O)NCc1ccc2c(c1)OCO2`, the “activity change, negative = growth inhibition” value was -8.33% (inactive).
For the molecule `O=C(Nc1ccccc1Br)c1cc(CN2CCCC2)on1`, the “activity change, negative = growth inhibition” value is -15% (inactive).
Turning to `Cc1ccc(S(=O)(=O)N(CC(=O)Nc2ccc(Cl)cc2Cl)c2ccccc2C)cc1`, the Potency was 11.6 µM (active).
`COc1cccc(C(=O)Nc2cc3c(cc2Br)OCCCO3)c1`: the “activity change, negative = growth inhibition” value was -42% (inactive).
Regarding `COC(=O)c1c(C(=O)OC)c2n(c1C)CCS2`, the “activity change, negative = growth inhibition” value was -16.7% (inactive).
`O=C(NC1CCCC1)C(=O)c1c[nH]c2ccccc12`: the “activity change, negative = growth inhibition” value is 2.79% (inactive).
With `COC(=O)C1(C)NC(c2ccc(F)cc2)C2C(=O)N(c3ccccc3)C(=O)C21` (stereo not drawn), the “activity change, negative = growth inhibition” value was 17.9% (inactive).
Turning to `O=C(NN1CCOCC1)c1cccc(F)c1`, the “activity change, negative = growth inhibition” value was -5.34% (inactive).
Regarding `O=C(Nc1ccc(Cl)cc1)c1csc([C@@H]2O[C@H](CO)[C@H](O)[C@H](O)[C@H]2O)n1`, the “activity change, negative = growth inhibition” value is -0.432% (inactive).
Turning to `O=C(NCCCc1ccccc1)c1cc(COc2c(F)cccc2F)on1`, the “activity change, negative = growth inhibition” value is -0.395% (inactive).
As to `CN(C)/C=C(/C(=O)c1ccccc1Cl)S(C)(=O)=O`, the “activity change, negative = growth inhibition” value is -2.14% (inactive).
For `O=C(Nc1ccccc1)Nc1nnc(COc2ccccc2F)s1`, the Potency is 10.3 µM (active).
With `CC(C)(C(=O)N1CCC1(C)C(=O)NS(=O)(=O)c1ccc(Br)cc1)c1ccccc1` (stereo not drawn), the “activity change, negative = growth inhibition” value is -10.3% (inactive).
Regarding `CN(C)c1ccc(CNC(=O)CN2C(=O)COc3ccc(S(=O)(=O)N4CCCC4)cc32)cc1`, the “activity change, negative = growth inhibition” value is 7.19% (inactive).
`NS(=O)(=O)c1ccc(CCNC(=S)Nc2ccc(S(N)(=O)=O)cc2)cc1`: the “activity change, negative = growth inhibition” value is 0.29% (inactive).
For `O=C(COC(=O)/C=C/c1cccs1)NC1CCCCC1`, the “activity change, negative = growth inhibition” value was 16.1% (inactive).
Turning to `COC(=O)c1ccc(NC(=O)CSc2nncc3ccc(OC)c(OC)c23)cc1`, the “activity change, negative = growth inhibition” value was -16.5% (inactive).
The same measure, in the same setting: the result for `Cc1cc(C)cc(NC(=O)CCN2C(=O)c3ccccc3C2=O)c1` reads -11.8% (inactive).
Same read-out and setting: as for `O=C(O)CN1C(=O)CC(Cc2ccccc2)C1=O` (stereo not drawn), the figure is -0.391% (inactive).
On to `COc1ccc(-c2ccc3c(c2)C2CC3CCN2CCC#N)cc1` (stereo not drawn), for which the Potency is 23.1 µM (active).
Regarding `CCOC(=O)C1CCN(C(=O)c2ccc3c(=O)n4nc(Nc5ccccc5CC)sc4nc3c2)CC1`, the Potency was 10.3 µM (active).
Take `CC(=O)c1ccc(NC(c2ccc(F)cc2)c2nnc(-c3ccccc3)o2)cc1` (stereo not drawn): the Potency was 8.2 µM (active).
Turning to `O=C(CN1C(=O)c2cccc3cccc(c23)C1=O)N1CCCCC1`, the “activity change, negative = growth inhibition” value was -23.4% (inactive).
Still for that read-out and setting: the result for `Cn1c(=O)c(=O)n(C)c2cc(S(=O)(=O)NCCc3ccccc3)ccc21` reads -4.87% (inactive).
For the molecule `COc1ccc(N(C(=O)c2cccnc2)S(=O)(=O)c2ccc(OC)c(OC)c2)cc1`, the “activity change, negative = growth inhibition” value was -21% (inactive).
Regarding `N#CC1(Nc2ccc(-c3ccc(Cl)cc3)cc2)CCCC1`, the “activity change, negative = growth inhibition” value was -29.4% (inactive).
With `COc1cccc(N2CCN(C3CC(=O)N(c4ccc(Cl)cc4)C3=O)CC2)c1` (stereo not drawn), the “activity change, negative = growth inhibition” value was -9.93% (inactive).
`COc1ccc(NC(=O)c2ccco2)cc1NC(=O)c1ccc(C#N)cc1F`: the “activity change, negative = growth inhibition” value is 10.2% (inactive).
For the molecule `CCCN1CNC(=S)N(CCc2ccccc2)C1`, the “activity change, negative = growth inhibition” value is -27.4% (inactive).
`COc1cc(C2C(C(=O)c3cccs3)=C(O)C(=O)N2CCN2CCOCC2)ccc1OCCC(C)C` (stereo not drawn): the “activity change, negative = growth inhibition” value is -0.632% (inactive).
As for `O=C(COc1ccccc1)Nc1ccc(C(=O)N2CCCC2)cc1`, the “activity change, negative = growth inhibition” value is 22.5% (inactive).
Turning to `Cc1ccc(Cn2cc(C(=O)NN)c(=O)c3ccc(F)cc32)cc1`, the “activity change, negative = growth inhibition” value is -13.2% (inactive).
Regarding `O=C(O)c1ccc(CSc2nc3cccnc3n2Cc2cccc(F)c2)cc1`, the “activity change, negative = growth inhibition” value is -18.6% (inactive).
For `CSc1ccc(CN2CCC2(C)C(=O)NCc2ccccc2Br)cc1` (stereo not drawn), the Potency is 23.1 µM (active).
Regarding `CCOC(=O)c1ccc(NC(=S)N2CCN(c3ccccn3)CC2)cc1`, the “activity change, negative = growth inhibition” value was -3.2% (inactive).
With `Cc1ccc2c(c1)C(O)(CC(=O)c1cccnc1)C(=O)N2` (stereo not drawn), the “activity change, negative = growth inhibition” value is -23.7% (inactive).
With `CCOc1ccc(NC(=O)C2CC(=O)N=C(N)S2)cc1` (stereo not drawn), the “activity change, negative = growth inhibition” value was -4.41% (inactive).
For the molecule `O=C(COc1ccc(F)cc1)N(CC1=CCS(=O)(=O)C1)c1ccccc1`, the “activity change, negative = growth inhibition” value is -26.4% (inactive).
Regarding `CCN(Cc1ccccc1)S(=O)(=O)c1cc(C(=O)O)ccc1OC`, the “activity change, negative = growth inhibition” value was 4.3% (inactive).
With `COC(=O)CCCCC1=CCC2C(=O)C=C(O)C2C1` (stereo not drawn), the “activity change, negative = growth inhibition” value is 4.57% (inactive).
Turning to `O=C(Nc1ccc(OC(F)(F)F)cc1)c1cc2c(=O)n3ccccc3nc2s1`, the Potency entry was “inactive”.
With `O=C(CC(c1cccs1)N1Cc2ccccc2C1=O)Nc1ccc(F)cc1F` (stereo not drawn), the Potency was 16.4 µM (active).
On to `O=C(NCc1ccco1)C(c1ccncc1)N(C(=O)Cn1nnc2ccccc21)c1ccccc1` (stereo not drawn), for which the “activity change, negative = growth inhibition” value was -4.11% (inactive).
For `CCc1ccc(-c2nnn(Cc3nc4ccccc4s3)n2)cc1`, the “activity change, negative = growth inhibition” value was -17% (inactive).
On to `O=C(c1cc(S(=O)(=O)N2CCOCC2)ccc1Cl)N1CCOCC1`, for which the “activity change, negative = growth inhibition” value is -1.42% (inactive).
For `CC(CNC(=O)c1ccc(N)cc1)NC(=O)c1ccc(N)cc1` (stereo not drawn), the Potency entry was “inactive”.
Consider `CCCCc1c(-c2ccc(Br)cc2)ncn1CCc1ccccc1OC`, for which the Potency was 1.3 µM (active).
As for `CC(C)(C)c1ccc(NC(=O)COC(=O)CCc2nc3ccccc3c(=O)[nH]2)cc1`, the “activity change, negative = growth inhibition” value was -21.3% (inactive).
In the case of `Nc1ccccc1SCc1cc([N+](=O)[O-])cc2c1OCOC2`, the “activity change, negative = growth inhibition” value was -24.8% (inactive).
`C[C@H](CO)N1C[C@H](C)[C@@H](CN(C)S(=O)(=O)c2ccc(F)cc2)Oc2c(NC(=O)Nc3ccccc3)cccc2C1=O`: the “activity change, negative = growth inhibition” value is -19.6% (inactive).
